Test results from the supplement of paper PMC6555819.

Tests used:
Assay in all cases: PBM binding z-score (relative to random genomic background probes); higher = stronger binding; sequences stand for … in GC…GCGATTGACAGCGTAGAATGAAGG
[1] = test system: FXR:RXRa (NR concentration 270 nM, RXRa partner concentration 90 nM)
In short: (§1)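 Custom Agilent 4×180K protein-binding microarrays carried double-stranded probes, each with a 34-nt variable region. These regions held direct-repeat seeds, single-nucleotide variants, half-site ablations and random human genomic background sequences. Ligand-free nuclear receptor dimers were incubated on the arrays for 1 h, antibodies against each partner (one per run) detected binding, and scanned fluorescence was regression-normalized. Binding z-scores take the random background probes as reference.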

[2] = test system: LXRa:RXRa (NR concentration 270 nM, RXRa partner concentration 90 nM)
In short: as §1

[3] = test system: LXRa homodimer (NR concentration 270 nM)
In short: as §1

[4] = test system: LXRb:RXRa (NR concentration 270 nM, RXRa partner concentration 90 nM)
In short: as §1

[5] = test system: LXRb homodimer (NR concentration 270 nM)
In short: as §1

[6] = test system: PPARa:RXRa (NR concentration 270 nM, RXRa partner concentration 90 nM)
In short: as §1

[7] = test system: PPARg:RXRa (NR concentration 180 nM, RXRa partner concentration 90 nM)
In short: as §1

[8] = test system: PPARg:RXRa 270nM:90nM, anti-RXR (NR concentration 270 nM, RXRa partner concentration 90 nM)
In short: as §1

[9] = test system: PPARg:RXRa 30nM:10nM, anti-RXR (NR concentration 30 nM, RXRa partner concentration 10 nM)
In short: as §1

[10] = test system: PPARg:RXRa 90nM:30nM, anti-RXR (NR concentration 90 nM, RXRa partner concentration 30 nM)
In short: as §1

[11] = test system: PPARg:RXRa DBDmut IVT, anti-RXR (DBD mutation: RXRa K156A/R161A, NR concentration 270 nM, RXRa partner concentration 90 nM)
In short: as §1

[12] = test system: PPARg:RXRa IVT, anti-PPARg (NR concentration 270 nM, RXRa partner concentration 90 nM)
In short: as §1

[13] = test system: PPARg DBDmut:RXRa IVT, anti-PPARg (DBD mutation: PPARg1 K132A/R137A, NR concentration 270 nM, RXRa partner concentration 90 nM)
In short: as §1

[14] = test system: PPARg DBDmut IVT, anti-PPARg (DBD mutation: PPARg1 K132A/R137A, NR concentration 270 nM)
In short: as §1

[15] = test system: PPARg homodimer (NR concentration 180 nM)
In short: as §1

[16] = test system: PXR:RXRa (NR concentration 270 nM, RXRa partner concentration 90 nM)
In short: as §1

[17] = test system: PXR homodimer (NR concentration 270 nM)
In short: as §1

[18] = test system: RARa:RXR (NR concentration 270 nM, RXRa partner concentration 90 nM)
In short: as §1

[19] = test system: RARa homodimer (NR concentration 270 nM)
In short: as §1

[20] = test system: RARb:RXRa (NR concentration 270 nM, RXRa partner concentration 90 nM)
In short: as §1

Sequence: TCATATAGGTAAACAGGTGAAAGTACGTAAGTTA
- PBM binding z-score [1]: 1.36
- PBM binding z-score [2]: 1.03
- PBM binding z-score [3]: 0.233
- PBM binding z-score [4]: 1.26
- PBM binding z-score [5]: 0.199
- PBM binding z-score [6]: 2.74
- PBM binding z-score [7]: 4.09
- PBM binding z-score [8]: 4.04
- PBM binding z-score [9]: 4.33
- PBM binding z-score [10]: 4.17
- PBM binding z-score [11]: 4.97
- PBM binding z-score [12]: 4.72
- PBM binding z-score [13]: 2.79
- PBM binding z-score [14]: 1.19
- PBM binding z-score [15]: 1.65
- PBM binding z-score [16]: 0.938
- PBM binding z-score [17]: 0.715
- PBM binding z-score [18]: 1.22
- PBM binding z-score [19]: 1.42
- PBM binding z-score [20]: 0.779

Sequence: GCTCGGAGGACAGGGTCAGAGCTTTGTCCGTAGA
- PBM binding z-score [1]: 1.13
- PBM binding z-score [2]: 0.858
- PBM binding z-score [3]: -0.746
- PBM binding z-score [4]: 0.906
- PBM binding z-score [5]: -1.08
- PBM binding z-score [6]: 2.62
- PBM binding z-score [7]: -0.204
- PBM binding z-score [8]: 0.469
- PBM binding z-score [9]: -0.854
- PBM binding z-score [10]: 0.00374
- PBM binding z-score [11]: -0.294
- PBM binding z-score [12]: 0.104
- PBM binding z-score [13]: -1.35
- PBM binding z-score [14]: -1.12
- PBM binding z-score [15]: -0.0128
- PBM binding z-score [16]: 1.22
- PBM binding z-score [17]: -0.77
- PBM binding z-score [18]: 2.28
- PBM binding z-score [19]: -1.04
- PBM binding z-score [20]: 2.55

Sequence: TCTATTAGTTGATTGGGGCAACCGAAACAGCGGA
- PBM binding z-score [1]: 1.22
- PBM binding z-score [2]: 0.791
- PBM binding z-score [3]: 0.363
- PBM binding z-score [4]: 1.23
- PBM binding z-score [5]: 1.1
- PBM binding z-score [6]: 1.17
- PBM binding z-score [7]: 0.235
- PBM binding z-score [8]: 1.91
- PBM binding z-score [9]: 3.65
- PBM binding z-score [10]: 2.85
- PBM binding z-score [11]: 2.23
- PBM binding z-score [12]: 1.52
- PBM binding z-score [13]: 0.999
- PBM binding z-score [14]: 1.72
- PBM binding z-score [15]: 0.142
- PBM binding z-score [16]: 0.811
- PBM binding z-score [17]: 0.783
- PBM binding z-score [18]: 1.14
- PBM binding z-score [19]: 1.31
- PBM binding z-score [20]: 1.03

Sequence: CAAACTAGGTCACCGGAAGGGCAAAGTCCGCATG
- PBM binding z-score [1]: 4.22
- PBM binding z-score [2]: 3.85
- PBM binding z-score [3]: 0.736
- PBM binding z-score [4]: 2.88
- PBM binding z-score [5]: 0.171
- PBM binding z-score [6]: 5.16
- PBM binding z-score [7]: 8.84
- PBM binding z-score [8]: 6.95
- PBM binding z-score [9]: 4.85
- PBM binding z-score [10]: 6.67
- PBM binding z-score [11]: 8.45
- PBM binding z-score [12]: 8.73
- PBM binding z-score [13]: 1.66
- PBM binding z-score [14]: 1.37
- PBM binding z-score [15]: 1.44
- PBM binding z-score [16]: 3.29
- PBM binding z-score [17]: 0.241
- PBM binding z-score [18]: 3.92
- PBM binding z-score [19]: 0.698
- PBM binding z-score [20]: 4.47

Sequence: CCTAGGAGGACAGAAGGTCAGAGCTGTCCGCTTT
- PBM binding z-score [1]: 1.3
- PBM binding z-score [2]: 1.59
- PBM binding z-score [3]: 0.0675
- PBM binding z-score [4]: 1.11
- PBM binding z-score [5]: -0.837
- PBM binding z-score [6]: 1.93
- PBM binding z-score [7]: 0.741
- PBM binding z-score [8]: 2.08
- PBM binding z-score [9]: -0.108
- PBM binding z-score [10]: 1.7
- PBM binding z-score [11]: 0.0548
- PBM binding z-score [12]: 0.781
- PBM binding z-score [13]: -1.45
- PBM binding z-score [14]: -0.918
- PBM binding z-score [15]: 0.868
- PBM binding z-score [16]: 1.59
- PBM binding z-score [17]: -0.0903
- PBM binding z-score [18]: 1.98
- PBM binding z-score [19]: 0.629
- PBM binding z-score [20]: 3.02

Sequence: CGTCCAAGGTCAAGGTCAGGGAAAGAGACTCGAA
- PBM binding z-score [1]: 7.19
- PBM binding z-score [2]: 5.97
- PBM binding z-score [3]: 1.22
- PBM binding z-score [4]: 4.87
- PBM binding z-score [5]: 0.963
- PBM binding z-score [6]: 6.11
- PBM binding z-score [7]: 6.41
- PBM binding z-score [8]: 7.28
- PBM binding z-score [9]: 3.93
- PBM binding z-score [10]: 5.91
- PBM binding z-score [11]: 4.11
- PBM binding z-score [12]: 5.09
- PBM binding z-score [13]: 0.821
- PBM binding z-score [14]: -0.224
- PBM binding z-score [15]: 4.18
- PBM binding z-score [16]: 5.28
- PBM binding z-score [17]: 1.82
- PBM binding z-score [18]: 5.45
- PBM binding z-score [19]: 2.88
- PBM binding z-score [20]: 5.72

Sequence: GCTAGTTGGTCAGTAAAAGGTCACACTCCGGTCG
- PBM binding z-score [1]: 3.15
- PBM binding z-score [2]: 4.29
- PBM binding z-score [3]: 4.97
- PBM binding z-score [4]: 3.76
- PBM binding z-score [5]: 0.637
- PBM binding z-score [6]: 4.19
- PBM binding z-score [7]: 2.49
- PBM binding z-score [8]: 4.24
- PBM binding z-score [9]: 1.86
- PBM binding z-score [10]: 3.7
- PBM binding z-score [11]: 1.66
- PBM binding z-score [12]: 2.87
- PBM binding z-score [13]: -0.175
- PBM binding z-score [14]: 0.207
- PBM binding z-score [15]: 3.12
- PBM binding z-score [16]: 4.77
- PBM binding z-score [17]: 0.877
- PBM binding z-score [18]: 5.45
- PBM binding z-score [19]: 1.9
- PBM binding z-score [20]: 4.3

Sequence: TGATTGAGGTTAAAGATCAGGGAACGTGGCGTCG
- PBM binding z-score [1]: 3.41
- PBM binding z-score [2]: 2.42
- PBM binding z-score [3]: 0.0848
- PBM binding z-score [4]: 1.85
- PBM binding z-score [5]: 0.589
- PBM binding z-score [6]: 4.47
- PBM binding z-score [7]: 5.23
- PBM binding z-score [8]: 5.82
- PBM binding z-score [9]: 4.22
- PBM binding z-score [10]: 5.94
- PBM binding z-score [11]: 1.62
- PBM binding z-score [12]: 3.15
- PBM binding z-score [13]: 1.39
- PBM binding z-score [14]: 1.52
- PBM binding z-score [15]: 0.865
- PBM binding z-score [16]: 1.96
- PBM binding z-score [17]: 0.148
- PBM binding z-score [18]: 2.95
- PBM binding z-score [19]: 0.729
- PBM binding z-score [20]: 2.24
